# Assay results from publication PMC7862700, “An all-to-all approach to the identification of sequence-specific readers for epigenetic DNA modifications on cytosine”.
# Assays:
# Test in all cases: DAPPL (digital affinity profiling via proximity ligation, sequencing); 10 mM Tris-HCl pH 7.5, 50 mM NaCl, 1 mM DTT, 4% glycerol, room temperature, 30 min; GST-TFs on glutathione beads, 16-mer random dsDNA library, 0.1% formaldehyde crosslink after washing; high values mean tight binding
# Conditions in all cases: protein: recombinant; tags: N-terminal GST; dsDNA, one strand shown
# [1] = biological target: T1, FLI1 (Homo sapiens, UniProt Q01543 1-452)
# T1 sequence: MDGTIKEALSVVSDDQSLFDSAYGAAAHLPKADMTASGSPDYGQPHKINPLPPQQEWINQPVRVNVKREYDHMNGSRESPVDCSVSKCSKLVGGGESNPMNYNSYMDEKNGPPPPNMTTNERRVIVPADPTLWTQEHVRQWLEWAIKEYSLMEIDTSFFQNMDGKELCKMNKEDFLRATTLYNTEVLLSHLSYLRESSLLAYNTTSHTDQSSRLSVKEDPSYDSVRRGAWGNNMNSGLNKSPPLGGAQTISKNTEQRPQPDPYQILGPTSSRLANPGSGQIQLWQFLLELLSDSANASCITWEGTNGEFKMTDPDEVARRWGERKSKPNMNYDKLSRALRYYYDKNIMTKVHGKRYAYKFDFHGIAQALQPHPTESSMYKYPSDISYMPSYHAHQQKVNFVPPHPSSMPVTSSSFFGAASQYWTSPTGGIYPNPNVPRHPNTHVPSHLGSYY
# Procedure, shortened: (§1)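 Human transcription factors fused to GST were expressed in yeast, captured on glutathione beads, given DNA barcodes and pooled with a GST-only negative control. Pools were incubated with 200 nmole of a 16-mer random double-stranded DNA library in Tris/NaCl/DTT/glycerol buffer at room temperature for 30 min. They were then washed, crosslinked with 0.1% formaldehyde, proximity-ligated (BsaI/T4 ligase, 1 h, 37 °C), PCR-amplified and sequenced on an Illumina NextSeq500. Binding signal is each 6-mer's read frequency for a factor divided by its frequency for the GST control.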
# [2] = biological target: T2, ELK1 (Homo sapiens, UniProt P19419 1-428)
# T2 sequence: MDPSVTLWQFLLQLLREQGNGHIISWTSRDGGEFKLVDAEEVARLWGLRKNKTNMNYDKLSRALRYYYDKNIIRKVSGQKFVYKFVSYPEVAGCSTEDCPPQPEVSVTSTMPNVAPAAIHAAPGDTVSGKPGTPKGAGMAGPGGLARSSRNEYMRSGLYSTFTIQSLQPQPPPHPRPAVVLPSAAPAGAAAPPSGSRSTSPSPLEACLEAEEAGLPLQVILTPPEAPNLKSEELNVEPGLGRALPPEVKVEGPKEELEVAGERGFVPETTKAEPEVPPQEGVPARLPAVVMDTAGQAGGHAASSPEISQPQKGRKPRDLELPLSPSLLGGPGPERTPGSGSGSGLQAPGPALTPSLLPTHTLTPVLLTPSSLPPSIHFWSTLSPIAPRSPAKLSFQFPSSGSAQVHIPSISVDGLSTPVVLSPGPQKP
# Procedure, shortened: as §1
# [3] = biological target: T3, GABPA (Homo sapiens, UniProt Q06546 1-454)
# T3 sequence: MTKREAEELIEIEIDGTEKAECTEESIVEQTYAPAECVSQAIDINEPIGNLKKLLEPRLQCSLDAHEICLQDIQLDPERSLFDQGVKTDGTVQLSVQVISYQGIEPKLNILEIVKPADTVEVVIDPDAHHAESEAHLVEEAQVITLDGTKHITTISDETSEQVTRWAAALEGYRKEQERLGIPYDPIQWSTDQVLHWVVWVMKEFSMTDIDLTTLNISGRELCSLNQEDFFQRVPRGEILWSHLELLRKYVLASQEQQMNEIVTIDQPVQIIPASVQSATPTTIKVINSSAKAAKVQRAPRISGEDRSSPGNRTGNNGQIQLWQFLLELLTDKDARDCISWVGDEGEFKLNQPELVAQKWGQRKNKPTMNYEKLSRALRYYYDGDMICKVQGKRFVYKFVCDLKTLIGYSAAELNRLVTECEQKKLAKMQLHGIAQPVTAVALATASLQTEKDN
# Procedure, shortened: as §1
# [4] = biological target: T4, ERG (Homo sapiens, UniProt P11308 1-479)
# T4 sequence: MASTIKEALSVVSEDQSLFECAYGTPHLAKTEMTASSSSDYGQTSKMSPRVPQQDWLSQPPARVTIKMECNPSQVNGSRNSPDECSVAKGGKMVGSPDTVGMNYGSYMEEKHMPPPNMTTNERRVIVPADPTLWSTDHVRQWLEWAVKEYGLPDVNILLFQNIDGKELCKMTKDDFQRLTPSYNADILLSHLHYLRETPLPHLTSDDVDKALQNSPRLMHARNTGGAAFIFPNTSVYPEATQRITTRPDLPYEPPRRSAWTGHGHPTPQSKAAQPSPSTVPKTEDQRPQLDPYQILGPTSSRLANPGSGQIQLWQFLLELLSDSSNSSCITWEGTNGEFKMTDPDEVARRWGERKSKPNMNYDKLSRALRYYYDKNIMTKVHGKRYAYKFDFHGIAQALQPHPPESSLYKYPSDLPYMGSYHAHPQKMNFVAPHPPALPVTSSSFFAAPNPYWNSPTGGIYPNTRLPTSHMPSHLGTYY
# Procedure, shortened: as §1
# [5] = biological target: ELF1 (Homo sapiens, UniProt P32519 1-619)
# Chain of ELF1 (P32519 whole entry): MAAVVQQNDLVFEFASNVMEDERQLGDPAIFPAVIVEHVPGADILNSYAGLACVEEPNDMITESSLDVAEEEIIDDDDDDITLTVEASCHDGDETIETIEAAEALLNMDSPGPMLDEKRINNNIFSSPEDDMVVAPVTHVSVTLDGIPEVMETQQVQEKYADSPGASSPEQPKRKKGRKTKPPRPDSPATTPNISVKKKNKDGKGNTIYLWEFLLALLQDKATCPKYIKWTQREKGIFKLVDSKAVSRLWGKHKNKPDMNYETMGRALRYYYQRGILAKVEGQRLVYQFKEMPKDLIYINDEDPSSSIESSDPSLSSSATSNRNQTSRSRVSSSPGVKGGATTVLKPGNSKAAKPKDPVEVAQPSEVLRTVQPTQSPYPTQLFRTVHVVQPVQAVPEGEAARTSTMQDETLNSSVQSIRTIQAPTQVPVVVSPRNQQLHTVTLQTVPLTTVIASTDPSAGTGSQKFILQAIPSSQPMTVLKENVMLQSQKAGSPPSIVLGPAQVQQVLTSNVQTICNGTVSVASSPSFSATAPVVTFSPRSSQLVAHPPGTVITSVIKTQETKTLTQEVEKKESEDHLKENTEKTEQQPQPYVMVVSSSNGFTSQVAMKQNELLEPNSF
# Procedure, shortened: as §1
# [6] = biological target: T5, EHF (Homo sapiens, UniProt Q9NZC4 1-300)
# T5 sequence: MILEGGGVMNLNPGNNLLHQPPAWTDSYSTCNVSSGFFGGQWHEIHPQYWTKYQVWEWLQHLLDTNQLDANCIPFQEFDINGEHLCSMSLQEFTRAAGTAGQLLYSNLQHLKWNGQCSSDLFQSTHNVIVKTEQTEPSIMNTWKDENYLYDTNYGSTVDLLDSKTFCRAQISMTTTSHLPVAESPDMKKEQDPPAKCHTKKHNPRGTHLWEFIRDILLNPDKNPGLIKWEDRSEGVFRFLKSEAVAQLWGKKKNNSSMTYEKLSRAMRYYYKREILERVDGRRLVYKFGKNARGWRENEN
# Procedure, shortened: as §1
# [7] = biological target: SPI1 (Homo sapiens, UniProt P17947 1-270)
# Procedure, shortened: as §1
# [8] = biological target: SPIB (Homo sapiens, UniProt Q01892 1-262)
# Chain of SPIB (Q01892 whole entry): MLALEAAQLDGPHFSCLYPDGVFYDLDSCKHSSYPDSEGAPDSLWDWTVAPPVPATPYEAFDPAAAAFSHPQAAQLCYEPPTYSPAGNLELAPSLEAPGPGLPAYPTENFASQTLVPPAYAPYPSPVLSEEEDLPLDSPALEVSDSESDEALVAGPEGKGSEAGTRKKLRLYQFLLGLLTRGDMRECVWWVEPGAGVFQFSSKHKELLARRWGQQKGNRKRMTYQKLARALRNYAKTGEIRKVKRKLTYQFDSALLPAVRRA
# Procedure, shortened: as §1
# [9] = biological target: T6, ELK3 (Homo sapiens, UniProt P41970 1-407)
# T6 sequence: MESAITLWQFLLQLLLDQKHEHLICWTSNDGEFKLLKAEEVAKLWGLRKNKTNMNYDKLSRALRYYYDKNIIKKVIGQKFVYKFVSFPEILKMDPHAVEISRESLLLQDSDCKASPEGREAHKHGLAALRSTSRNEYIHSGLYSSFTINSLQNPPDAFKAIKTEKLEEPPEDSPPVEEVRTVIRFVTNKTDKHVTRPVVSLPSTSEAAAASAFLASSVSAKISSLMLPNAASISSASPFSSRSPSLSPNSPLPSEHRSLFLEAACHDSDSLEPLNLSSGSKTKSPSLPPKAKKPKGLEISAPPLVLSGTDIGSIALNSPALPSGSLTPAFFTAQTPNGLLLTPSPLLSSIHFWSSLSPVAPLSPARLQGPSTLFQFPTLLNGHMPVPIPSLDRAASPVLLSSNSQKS
# Procedure, shortened: as §1
# [10] = biological target: T7, FEV (Homo sapiens, UniProt Q99581 1-238)
# T7 sequence: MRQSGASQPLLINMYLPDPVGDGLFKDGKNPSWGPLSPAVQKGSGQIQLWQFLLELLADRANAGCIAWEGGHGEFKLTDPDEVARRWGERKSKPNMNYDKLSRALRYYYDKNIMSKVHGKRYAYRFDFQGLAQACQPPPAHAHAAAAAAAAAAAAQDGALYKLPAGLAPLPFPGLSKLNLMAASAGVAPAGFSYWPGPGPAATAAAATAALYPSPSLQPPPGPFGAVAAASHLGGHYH
# Procedure, shortened: as §1
# [11] = biological target: ETV5 (Homo sapiens, UniProt P41161 1-510)
# Chain of ETV5 (P41161 whole entry): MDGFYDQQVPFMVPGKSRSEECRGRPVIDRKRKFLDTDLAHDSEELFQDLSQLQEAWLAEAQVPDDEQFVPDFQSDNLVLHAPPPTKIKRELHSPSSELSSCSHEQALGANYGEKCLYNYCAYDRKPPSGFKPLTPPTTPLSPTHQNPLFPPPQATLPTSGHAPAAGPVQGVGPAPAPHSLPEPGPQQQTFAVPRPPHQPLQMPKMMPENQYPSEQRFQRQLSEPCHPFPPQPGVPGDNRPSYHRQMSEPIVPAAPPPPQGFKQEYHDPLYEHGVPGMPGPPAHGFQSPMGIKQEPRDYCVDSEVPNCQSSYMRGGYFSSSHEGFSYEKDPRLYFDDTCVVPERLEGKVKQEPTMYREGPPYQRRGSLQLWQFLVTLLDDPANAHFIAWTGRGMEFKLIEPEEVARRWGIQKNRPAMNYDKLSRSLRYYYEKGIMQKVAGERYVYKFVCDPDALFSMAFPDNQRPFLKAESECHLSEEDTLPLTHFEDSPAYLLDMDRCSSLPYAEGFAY
# Procedure, shortened: as §1
# [12] = biological target: T8, SPIC (Homo sapiens, UniProt Q8N5J4 1-248)
# T8 sequence: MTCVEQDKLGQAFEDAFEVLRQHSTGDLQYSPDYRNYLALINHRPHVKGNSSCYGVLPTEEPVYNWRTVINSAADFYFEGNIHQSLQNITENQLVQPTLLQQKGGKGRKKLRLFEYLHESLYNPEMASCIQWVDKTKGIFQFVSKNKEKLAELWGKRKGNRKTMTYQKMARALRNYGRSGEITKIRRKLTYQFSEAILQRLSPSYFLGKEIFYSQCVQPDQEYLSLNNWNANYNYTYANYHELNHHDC
# Procedure, shortened: as §1
# [13] = biological target: ELF4 (Homo sapiens, UniProt Q99607 1-663)
# Chain of ELF4 (Q99607 whole entry): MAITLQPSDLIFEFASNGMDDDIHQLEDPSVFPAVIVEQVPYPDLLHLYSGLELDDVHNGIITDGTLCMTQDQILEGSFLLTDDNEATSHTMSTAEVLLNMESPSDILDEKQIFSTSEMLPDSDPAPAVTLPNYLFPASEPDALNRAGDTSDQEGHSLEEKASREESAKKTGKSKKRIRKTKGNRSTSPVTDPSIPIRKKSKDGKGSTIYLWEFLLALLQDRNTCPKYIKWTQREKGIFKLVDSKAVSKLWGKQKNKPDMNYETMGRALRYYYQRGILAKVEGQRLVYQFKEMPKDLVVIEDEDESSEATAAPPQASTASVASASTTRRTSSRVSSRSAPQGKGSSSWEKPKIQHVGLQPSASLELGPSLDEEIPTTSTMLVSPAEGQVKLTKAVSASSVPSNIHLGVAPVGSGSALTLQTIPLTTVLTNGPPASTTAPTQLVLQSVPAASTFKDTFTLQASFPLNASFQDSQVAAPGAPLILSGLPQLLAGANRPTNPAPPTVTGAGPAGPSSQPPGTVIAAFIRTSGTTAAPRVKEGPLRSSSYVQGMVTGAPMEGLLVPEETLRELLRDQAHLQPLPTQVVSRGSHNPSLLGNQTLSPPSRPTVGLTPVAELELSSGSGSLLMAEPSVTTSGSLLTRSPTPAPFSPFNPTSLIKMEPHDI
# Procedure, shortened: as §1
# [14] = biological target: T9, ELK4 (Homo sapiens, UniProt P28324-2 1-405)
# T9 sequence: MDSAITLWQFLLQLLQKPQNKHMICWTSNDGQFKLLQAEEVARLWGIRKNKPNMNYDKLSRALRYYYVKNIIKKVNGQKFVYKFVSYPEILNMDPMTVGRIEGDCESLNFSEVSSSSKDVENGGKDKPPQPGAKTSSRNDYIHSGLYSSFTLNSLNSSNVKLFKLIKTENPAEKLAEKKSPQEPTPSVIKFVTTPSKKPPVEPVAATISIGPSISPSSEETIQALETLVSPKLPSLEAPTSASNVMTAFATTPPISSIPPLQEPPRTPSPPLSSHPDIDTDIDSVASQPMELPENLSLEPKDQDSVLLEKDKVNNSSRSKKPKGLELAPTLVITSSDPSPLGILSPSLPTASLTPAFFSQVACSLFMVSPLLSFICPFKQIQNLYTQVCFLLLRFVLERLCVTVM
# Procedure, shortened: as §1
# [15] = biological target: T10, ETV2 (Homo sapiens, UniProt O00321 1-342)
# T10 sequence: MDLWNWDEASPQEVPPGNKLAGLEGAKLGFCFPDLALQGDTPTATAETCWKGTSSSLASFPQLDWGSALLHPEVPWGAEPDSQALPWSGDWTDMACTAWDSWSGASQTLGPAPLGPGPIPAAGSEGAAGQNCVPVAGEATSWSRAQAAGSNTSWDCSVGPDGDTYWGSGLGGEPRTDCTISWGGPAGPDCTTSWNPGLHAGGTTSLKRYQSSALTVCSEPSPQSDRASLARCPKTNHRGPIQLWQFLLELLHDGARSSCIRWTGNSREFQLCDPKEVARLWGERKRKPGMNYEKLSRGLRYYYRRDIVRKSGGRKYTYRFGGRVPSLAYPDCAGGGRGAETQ
# Procedure, shortened: as §1
# [16] = biological target: T11, ELF3 (Homo sapiens, UniProt P78545 1-371)
# T11 sequence: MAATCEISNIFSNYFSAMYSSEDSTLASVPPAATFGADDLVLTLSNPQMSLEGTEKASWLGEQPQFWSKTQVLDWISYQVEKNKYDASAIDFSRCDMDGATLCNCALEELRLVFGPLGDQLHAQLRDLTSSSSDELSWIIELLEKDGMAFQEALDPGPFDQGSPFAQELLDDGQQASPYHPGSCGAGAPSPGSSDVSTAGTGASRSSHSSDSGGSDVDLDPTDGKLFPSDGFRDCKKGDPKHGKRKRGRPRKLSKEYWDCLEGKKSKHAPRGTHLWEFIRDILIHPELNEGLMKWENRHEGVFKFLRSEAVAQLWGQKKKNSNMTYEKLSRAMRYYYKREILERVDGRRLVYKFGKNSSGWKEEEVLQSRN
# Procedure, shortened: as §1
# [17] = biological target: ETV1 (Homo sapiens, UniProt P50549 1-477)
# Chain of ETV1 (P50549 whole entry): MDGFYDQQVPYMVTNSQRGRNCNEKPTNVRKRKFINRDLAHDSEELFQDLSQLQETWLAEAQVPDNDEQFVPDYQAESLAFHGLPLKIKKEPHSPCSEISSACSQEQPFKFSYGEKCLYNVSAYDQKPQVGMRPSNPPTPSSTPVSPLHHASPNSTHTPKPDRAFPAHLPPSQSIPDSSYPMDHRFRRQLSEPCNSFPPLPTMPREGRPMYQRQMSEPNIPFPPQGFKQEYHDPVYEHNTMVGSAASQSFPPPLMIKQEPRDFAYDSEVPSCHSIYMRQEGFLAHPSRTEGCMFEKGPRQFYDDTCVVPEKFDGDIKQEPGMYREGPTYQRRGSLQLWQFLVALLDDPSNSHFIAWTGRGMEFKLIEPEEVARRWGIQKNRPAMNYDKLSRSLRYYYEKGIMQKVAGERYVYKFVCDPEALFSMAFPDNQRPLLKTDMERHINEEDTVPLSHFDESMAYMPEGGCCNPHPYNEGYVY
# Procedure, shortened: as §1
sequence,measurement,setting,value
TGTCCA,binding signal,[1],"1.18 fold enrichment (6-mer frequency, TF over GST control)"
same,binding signal,[2],"1.18 fold enrichment (6-mer frequency, TF over GST control)"
same,binding signal,[3],"1.1 fold enrichment (6-mer frequency, TF over GST control)"
same,binding signal,[4],"1.19 fold enrichment (6-mer frequency, TF over GST control)"
same,binding signal,[5],"1.19 fold enrichment (6-mer frequency, TF over GST control)"
same,binding signal,[6],"1.16 fold enrichment (6-mer frequency, TF over GST control)"
same,binding signal,[7],"1.08 fold enrichment (6-mer frequency, TF over GST control)"
same,binding signal,[8],"1.13 fold enrichment (6-mer frequency, TF over GST control)"
same,binding signal,[9],"1.14 fold enrichment (6-mer frequency, TF over GST control)"
same,binding signal,[10],"1.11 fold enrichment (6-mer frequency, TF over GST control)"
same,binding signal,[11],"1.15 fold enrichment (6-mer frequency, TF over GST control)"
same,binding signal,[12],"1.17 fold enrichment (6-mer frequency, TF over GST control)"
same,binding signal,[13],"1.16 fold enrichment (6-mer frequency, TF over GST control)"
same,binding signal,[14],"1.11 fold enrichment (6-mer frequency, TF over GST control)"
same,binding signal,[15],"1.3 fold enrichment (6-mer frequency, TF over GST control)"
same,binding signal,[16],"1.06 fold enrichment (6-mer frequency, TF over GST control)"
same,binding signal,[17],"1.04 fold enrichment (6-mer frequency, TF over GST control)"
